Test results: PubChem BioAssay (NCATS)
Inconclusive results are not listed. Where a call stands in place of a potency, no number is given. The source made the active and inactive calls. Calls come from the whole dose curve; as a rule, active = well fitted inhibition curve with a large enough effect; inconclusive = small, poorly fitted or top-dose-only effect; inactive = no such curve, though single readings can be large or run the other way.

Legend:
[1] = system: Zika virus NS2B-NS3 protease (unlinked complex); assay: Primary screen GU Rhodamine qHTS for Zika virus inhibitors: Unlinked NS2B-NS3 protease assay (AID 1347159); conditions: Recombinant ZIKV NS2B-NS3 protease, Rhodamine110 substrate fluorescence; series mostly up to 107 µM; note: nearly all actives have a fitted effect of over 60% in size
How it was run: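 In dose–response format, inhibition of unlinked protease (25 nM) was measured with 1.5 microM bis-peptide Rhodamine110 substrate. Aprotinin served as the intraplate control.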

[2] = system: Zika virus NS2B-NS3 protease (linked construct); assay: Primary screen NINDS Rhodamine qHTS for Zika virus inhibitors (AID 1347160); conditions: purified NS2B-NS3 protease, Rhodamine110 substrate fluorescence; series mostly up to 57.1 µM; note: nearly all actives have a fitted effect of over 55% in size
How it was run: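 Each compound, titrated, sat 15 min with 25 nM linked protease before 1.5 microM Rhodamine110 substrate went in. Fluorescence gain over the next 15 min, in pH 8.0 Tris with Tween 20, gave Hill-fitted curves.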

| Structure (SMILES) | Potency [1] | Potency [2] |
| --- | --- | --- |
| c1cc(NCCc2c[nH]c3ccccc23)cc(Nc2ccncc2)c1 | inactive | inactive |
| COC1CCN(c2cccc(-c3cc(NC(C)=O)nc(-n4nc(C)cc4C)n3)n2)CC1 | inactive | inactive |
| CC(C)=C[C@@H]1[C@H](CO[C@@H]2O[C@H](CO)[C@@H](O)[C@H](O)[C@H]2O)C1(C)C | inactive | inactive |
| COC(=O)C[C@H]1C(C)(C)[C@H](OC(=O)c2ccccc2)C2CC3=C4CC(=O)O[C@@H](c5ccoc5)[C@]4(C)CCC3[C@@]1(C)C2=O (some centres not stated) | inactive | inactive |
| COc1ccc(CCc2nc3c(C)c(-c4c(C)noc4C)c(C)cc3n2CCN2CCOCC2)cc1 | inactive | inactive |
| COc1ccc(Sc2ccc(NC(=O)c3ccccc3Cl)cc2C#N)cc1 | inactive | inactive |
| C=C(C)[C@@H]1CC=C(COC(=O)NC(=O)c2ncn3c(=O)n(C)nnc23)CC1 | inactive | inactive |
| COC(=O)c1ccc2c(c1)[nH]c1ncnc(NCCCN3CCCCC3)c12 | inactive | inactive |
| Cc1c(C(=O)Nc2ccc(N3CCC(N4CCOCC4)CC3)c(C#N)c2)cnn1-c1ccc(Cl)cc1 | inactive | inactive |
| CC(=O)OC[C@]12[C@H](OC(C)=O)[C@H](OC(=O)c3ccccc3)[C@@H]3[C@@H](OC(C)=O)[C@]1(OC3(C)C)[C@H](C)C[C@H](OC(C)=O)[C@@H]2OC(=O)c1ccccc1 | inactive | inactive |
| COc1ccc(Cl)c(Nc2ncnc3cc(OCC4CCN(C)CC4)c(OC)cc23)c1 | inactive | inactive |
| CC1OC(=O)C[C@@H]2C(C(=O)O)=CO[C@@H](O[C@H]3O[C@H](CO)[C@@H](O)[C@H](O)[C@H]3O)[C@H]12 (some centres not stated) | inactive | inactive |
| CC(C)(C)NC(=O)[C@H]1CC[C@H]2[C@@H]3CC[C@H]4NC(=O)CC[C@]4(C)[C@H]3CC[C@]12C | inactive | inactive |
| CN1CCc2cc3c(cc2C(=O)Cc2cc4c(cc2C1)OCO4)OCO3 | inactive | inactive |
| Cc1cccc(-c2[nH]ncc2-c2ccnc3ccccc23)n1 | inactive | inactive |
| Cc1nc(C(=O)N2CCC[C@H]2Cc2nnc(-c3ccccc3)o2)c(-c2ccccc2F)s1 | inactive | inactive |
| CC(=O)c1ccc2c(c1)[C@H](NC(=O)c1ccc(F)c(Cl)c1)[C@H](O)C(C)(C)O2 | inactive | inactive |
| O=c1cc(OCc2ccc(F)cc2)ccn1-c1ccc(OCCN2CCCC2)cc1 | inactive | inactive |

| Structure (SMILES) | Potency [1] | Potency [2] |
| --- | --- | --- |
| CCCCNc1ncc(C(=O)NCc2ccc(-n3ccnc3)cc2)c(NC2CCC(O)CC2)n1 (configuration not stated) | inactive | inactive |
| C=C1C(=O)O[C@H]2C[C@@H](C)[C@@H]3CCC(=O)[C@@]3(C)C[C@H]12 | inactive | inactive |
| C[C@H](CN(C)C)Oc1nc(Nc2cc3cccc(Cl)c3cn2)cnc1C#N | inactive | inactive |
| COc1ccc(C#Cc2ccc(C(=O)N3CCC[C@@H](CO)C3)cc2)cc1 | inactive | inactive |
| NC(=O)C1=CC2C3C=CC2C(OC3=O)O1 (configuration not stated) | inactive | inactive |
| C=C1C(=O)O[C@@H]2C=C(COC(C)=O)CC/C=C(\CO)CC[C@@H]12 | inactive | inactive |
| Nc1nc2c(ncn2C2OC3COP(=O)(O)OC3C2O)c(=O)[nH]1 (configuration not stated) | inactive | inactive |
| COc1cc(CN(CCN)C(=O)c2cccs2)ccc1OCc1ccccc1 | inactive | inactive |
| C/C=C(/C=C(C)/C=C/C=C/C=C(\C)C(=O)C12OC1C(O)(CCO)NC2=O)C(=O)OC (configuration not stated) | inactive | inactive |
| CCOC(=O)c1csc(Nc2ccc(Cl)cc2)n1 | inactive | inactive |
| C=C1CC(=O)C2OC2(C)CC2OC(=O)C(=C)C2C(O)C1OC(=O)/C(C)=C\C (configuration not stated) | inactive | inactive |
| C#CCNCc1cc2cc(OCc3ccccc3)ccc2[nH]1 | inactive | inactive |
| Cc1cc(-c2nc(-c3ccc(OC(F)(F)F)cc3)no2)nn1Cc1ccnc(N2CCN(C3CC3)CC2)c1 | inactive | inactive |
| C[C@@H]1O[C@@H](O[C@H]2[C@H](O[C@H]3CC[C@@]4(C)C(CC[C@]5(C)C4C=C[C@]46OC[C@@]7(CCC(C)(C)C[C@H]74)[C@@H](O[C@@H]4O[C@@H](C)[C@H](O)[C@@H](O)[C@H]4O)C[C@]65C)[C@]3(C)CO)O[C@H](CO)[C@@H](O)[C@@H]2O[C@@H]2O[C@H](CO)[C@@H](O)[C@H](O)[C@H]2O)[C@H](O)[C@H](O)[C@H]1O (some centres not stated) | inactive | inactive |
| COc1ccc(NC(=O)c2ccc(-c3ccc(C(=N)N)cc3C)cc2)cc1N1CCN(C)CC1 | inactive | inactive |
| COC(C)(C)CCn1nc(Nc2c(C)cccc2C)c2cnc(Nc3ccc(OCCN4CCCC4)c(F)c3)nc21 | inactive | inactive |
| COc1cccc(CN(C(=O)CC(C)(C)C)[C@H]2C[C@H](C(=O)N3CCNCC3)N(Cc3ccc4c(c3)OCO4)C2)c1 | inactive | inactive |
| O=C1Nc2nc(-c3c(O)cccc3OCC3CC3)cc([C@@H]3CCCNC3)c2CO1 | inactive | inactive |
